HepG2 viability = kills HepG2 cells in TGF-b inhibitor counter-screen; HepG2 CAGA-GFP viability, ATP luminescence, 18 h; Potency, µM (series often up to 46.1 µM), for the others: at the highest dose activity change, negative = cytotoxicity, usual class: cytotoxic; 410,000 compounds, 0.76% hits; AID 588856; note: potency is the fitted concentration of half-maximal effect
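CellTiter-Glo luminescence gave cytotoxicity after 18 hours at 37 degrees C. The cells were HepG2 CAGA-GFP in 1% FBS DMEM, stimulated with 500 pg/mL TGF-beta after compound addition. %Activity was normalised to no-cell wells (complete cell-killing) and DMSO (no toxicity), and curves were fitted and classified.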
Giardia killer = kills Giardia lamblia. Giardia lamblia trophozoite viability. activity change, % at 7.66 µM, hits read low. 340,000 compounds, 0.15% hits; in the data active = activity change below about -80%; inconclusive = between about -30% and that limit;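 note: parasites exposed to compound for two days anaerobically before the ATP read; % is set by controls: 0 for no effect and ±100 for the full control effect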
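ATP-content bioluminescence gauges trophozoite survival. Cells (100/well) receive compound and incubate anaerobically for 48 hrs at 37 deg C; detection reagent follows for 15-30 min at room temperature.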
IL1B secr inh = blocks inflammasome-driven IL-1 beta release | THP-1 LPS/ATP IL-1B secretion, AlphaLISA, 16 h; hits give low values | activity change, % at 57.5 µM | 360,000 compounds, 4.7% hits; in the data active = activity change below about -50%; inconclusive = mostly about -30% to -49%; note: % is set by controls: 0 for no effect and ±100 for the full control effect
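THP-1 cells pretreated 1 hr with compounds (up to 57.5 uM final), then stimulated with LPS (250 ng/mL final) plus ATP (1.25 mM final); secreted IL-1B measured by AlphaLISA after 16 hr, decreased signal indicating inhibition.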
TGFb inhibitor = blocks TGF-b signaling. AID 588855. HepG2 CAGA-GFP TGF-b/SMAD3 reporter, GFP fluorescence, 18 h; TGF-beta stimulated, 500 pg/mL final. Potency, µM (top dose mostly 46.1 µM), for the others: at the top dose activity, negative = inhibition, usual class: inhibitors. 410,000 compounds, 1.2% hits; note: potency is the fitted concentration of half-maximal effect; % is set by controls: 0 for no effect and ±100 for the full control effect; nearly all actives have a fitted effect of over 65% in size
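Inhibition was scored as loss of TGF-beta-induced (500 pg/mL final, 18 hours, 37 degrees C) GFP in HEPG2 cells carrying a CAGA-GFP reporter, in DMEM with 1% FBS. Well GFP was summed per cell; Activity was normalised to unstimulated and stimulated DMSO wells, then concentration-response fitting.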
HT1080-NT tox = kills 2HG-producing HT-1080-NT fibrosarcoma cells | HT-1080-NT fibrosarcoma viability, CellTiter-Glo ATP luminescence, 48 h | Potency, µM (titrated, usually from 46.1 µM), for the others: at the top dose activity, negative = less viability, hits mostly cytotoxic | 360,000 compounds, 1.6% hits | AID 686970;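 note: NT is the 2HG producing partner of a matched IDH1 knockdown line; potency is the fitted concentration of half-maximal effect; 0% = DMSO-treated cells and -100% = media-only wells without cells; nearly all actives have a fitted effect of over 55% in size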
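HT-1080-NT fibrosarcoma cells (2HG-overproducing), 750 cells/well in RPMI with 5% FBS, dosed after 2 h and incubated 48 h at 37C. CellTiter-Glo luminescence normalized to DMSO and no-cell wells; concentration-response curves fitted and classed.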
HT1080 IDH1KD tx = HT-1080 IDH1 knockdown cell toxicity (counter line) | HT-1080 IDH1 knockdown viability, ATP luminescence, 48 h | 360,000 compounds, 2% hits | AID 686971 | Potency, µM (doses to about 46.1 µM), for the others: at the highest dose activity, negative = toxicity, hits mostly cytotoxic;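 note: potency is the fitted concentration of half-maximal effect; 0% = DMSO wells and -100% = cell-free medium wells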
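CellTiter-Glo luminescence after 48 h compound exposure at 37 degrees C of IDH1-knockdown HT-1080 cells in 5% FBS RPMI. %Activity scaled between DMSO wells and cell-free media wells, with curves fitted and assigned curve classes.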
An asterisk follows results filed as active; u = inconclusive; x = no result given; ! = not active in a repeat; [ ] = remark or other dose. Hits are enriched below; roughly 6.5% of the tested compounds scored in any of these assays. Unless noted, calls come from the whole dose curve; as a rule, active = well fitted curve in the direction sought with a large enough effect; inconclusive = small, poorly fitted or top-dose-only effect, or another doubt; inactive = no such curve, though single readings can be large; an effect the other way counts as inactive or inconclusive.

SMILES | HepG2 viability | Giardia killer | IL1B secr inh | TGFb inhibitor | HT1080-NT tox | HT1080 IDH1KD tx
CCc1ccc(C(c2c(C)nn(-c3ccccc3)c2N)c2c(C)nn(-c3ccccc3)c2N)cc1 | -21% | -9 | -67* | -16% | -1% | -15%
COc1ccc(C(=O)NCc2nnc(SCC(=O)N3CCCC3)o2)cc1OC | -45% | 18 | -55* | 0% | 6% | 14%
CC(C)c1ccc(C(C)NC(=S)NC2CCCCC2)cc1 (stereo unspecified) | -17% | -3 | 0 | u | -3% | -1%
COc1cc2ccccc2cc1C(=O)Nc1cccnc1 | -27% | -13 | 0 | 0% | -1% | -4%
Cc1ccc(-n2c(CC#N)n[nH]c2=S)c(C)c1 | 11% | 7 | 24 | -8% | 3% | -1%
Cc1ccc(NC(=O)CSc2ccc3nnc(CCNS(=O)(=O)c4ccccc4)n3n2)cc1Cl | 0% | x | x | 33% | x | x
Cc1cccc(C(=O)OCC(=O)NC23CC4CC(CC(C4)C2)C3)c1O | -17% | -2 | -9 | -5% | -3% | -17%
CC(C)c1nn2c(=O)cc(COC(=O)CNC(=O)c3ccccc3)nc2s1 | -1% | x | x | u | x | x
O=C(N/N=C\c1ccc(COc2ccc([N+](=O)[O-])cc2)o1)c1ccc(Cl)cc1 | -16% | -26 | -60* | 0% | -15% | -26%
COc1ccc(C(CNc2ncnc3sccc23)N(C)C)cc1OC (stereo unspecified) | -17% | -6 | 18 | -3% | -24% | -5%
COC(=O)CSc1nc2ccc(NC(=O)c3ccccc3C(=O)N3CCOCC3)cc2s1 | -3% | 2 | -65* | 2% | 16% | 16%
Cc1nn(CC(=O)Nc2sc3c(c2C#N)CCC(C(C)(C)C)C3)c(C)c1[N+](=O)[O-] (stereo unspecified) | -18% | 8 | -3 | -19% | 15% | 24%
CC(C)(C)CC(C)(C)NC(=S)N1CCN(Cc2ccc3c(c2)OCO3)CC1 | 2% | -6 | u | 6% | 10% | 12%
Cc1onc(-c2c(F)cccc2Cl)c1C(=O)Nc1nccs1 | -21% | 23 | 17 | -5% | -22% | -1%
CC(=O)n1cc([C@H]2C=C(C(=O)N3CCN(Cc4ccccc4)CC3)O[C@@H](OCCCCO)C2)c2ccccc21 | 0% | 18 | -9 | u | -14% | 0%
Cc1cccc(NC(=O)c2c(-c3ccccc3)noc2C)n1 | 2% | 13 | 3 | 11% | 9% | 2%
O=C(c1ccc2ncsc2c1)N1CCN(c2ccccc2Cl)CC1 | 0% | -10 | -66* | -9% | -14% | -24%
CCOC(=O)c1nnc(-c2ccc(C)cc2)nc1Oc1ccccc1Cl | -17% | -26 | u | u | 23µM* | 23µM*
Cc1ccc(C2C3=C(CC(C)(C)CC3=O)NC3=C2C(=O)c2ccccc23)cc1 (stereo unspecified) | 3% | -13 | -57* | -5% | u | -29%
CCCCNC(=O)O[C@H]1C[C@@H]2CCN3C(=O)CCC[C@H]([C@H]1CC)[C@H]23 | 4% | 4 | 3 | 19% | 6% | u
CCc1cc(C(=O)c2ccc(C)cc2)c(NC(=O)CCl)s1 | -37% | -6 | -98* | -10% | u | u
COc1ccc2c(Sc3ccc(Cl)cc3)c(C(=O)N3CCCCC3)[nH]c2c1 | -99% | x | x | u | x | x
O=C(NCCc1csc(-c2cccnc2)n1)c1ccco1 | 4% | 11 | -14 | 1% | 7% | 7%
COc1ccc(C(=O)N2N=C(c3cccs3)CC2c2ccccc2O)cc1 (stereo unspecified) | 11µM* | 3 | 25 | u | u | u
Cc1cc(-n2c(SCC(=O)NCc3ccccc3)nc3ccsc3c2=O)ccc1Cl | -31% | x | x | -25% | x | x
SMILES | HepG2 viability | Giardia killer | IL1B secr inh | TGFb inhibitor | HT1080-NT tox | HT1080 IDH1KD tx
CO[C@H]1C[C@@H]2CC[C@@H](C)[C@@](O)(O2)C(=O)C(=O)N2CCCC[C@H]2C(=O)O[C@H]([C@H](C)C[C@@H]2CC[C@@H](O)[C@H](OC)C2)CC(=O)[C@H](C)/C=C(/C)[C@@H](O)[C@@H](OC)C(=O)[C@H](C)C[C@H](C)C=C/C=C\C=C/1C | -28% | 8 | x | 4.5µM* | x | x
C[C@H](NC(=O)c1nc[nH]c1C(=O)N1CCNCC1)C(=O)OCc1ccccc1 | 4% | 18 | 16 | 17% | 5% | 14%
Cc1c(NC(=O)[C@@H](NC(=O)c2ccc(Cl)c([N+](=O)[O-])c2)C(C)C)c(=O)n(-c2ccccc2)n1C | -2% | -2 | -94* | 1% | -2% | 0%
COC(=O)c1c(N)n(-c2ccc(NC(C)=O)cc2)c2nc3ccccc3nc12 | 7% | 33 | -52* | 3% | 9% | 10%[9.24 µM]
CCC(C)Sc1cccc(-c2nc3ccc(C)cn3c2NC2CCCCC2)c1 (stereo unspecified) | -41% | -2 | -77*! | u | -16% | -13%
NC1=NC[C@H](c2ccccc2)N1CCc1cc(C(F)(F)F)cc(C(F)(F)F)c1 | -110% | -14 | u | 11µM* | u | u
Cc1sc2ncnc(Sc3nnnn3-c3ccccc3)c2c1C | 10µM*! | 2 | -101* | 13µM*! | 10µM* | 7.1µM*
CCCCN(CCCC)S(=O)(=O)c1ccc(NS(=O)(=O)c2ccc(NC(C)=O)cc2)cc1 | -21% | -2 | -6 | u | u | -21%
COc1cccc(CNCC(O)COc2ccc(C(=O)c3ccccc3)cc2)c1 (stereo unspecified) | -30% | 4 | -19 | -2% | u | u
Fc1ccccc1C1CCN(Cc2nc(COc3ccccc3)no2)C1 (stereo unspecified) | 20% | 3 | 4 | -18% | 4% | 2%
c1ccc(N2CCN(c3nc(-c4cccs4)nc4ccccc34)CC2)cc1 | -32% | -11 | -58* | u | -9% | -5%
CCc1ccc(/C=C2/Sc3ccccc3N(CC(=O)NCCCN3CCOCC3)C2=O)cc1 | 18µM* | 2 | -65* | u | 8% | 0%
O=C(CN(Cc1ccccc1)S(=O)(=O)c1ccccc1)NC1CC1 | 0% | 13 | 4 | 2% | 8% | 7%
O=C(CSc1nc2c(sc3ccccc32)c(=O)n1CCCN1CCCC1)NCc1ccco1 | -3% | -2 | -70* | 0% | u | u
CCC1CC=CC2C1C(=O)N(Cc1ccccc1)C2c1cccc([N+](=O)[O-])c1 (stereo unspecified) | -78% | u | x | 10µM* | x | x
